Source: PubChem BioAssay (NCATS)
Records with an inconclusive call do not appear. Activity calls are given as the source filed them. Calls come from the whole dose curve; as a rule, active = well fitted curve in the direction sought with a large enough effect; inconclusive = small, poorly fitted or top-dose-only effect, or another doubt; inactive = no such curve, though single readings can be large; an effect the other way counts as inactive or inconclusive. Where a SMILES comes first, the peptide text is derived from it.

Assays:
[1] = qHTS of pediatric cancer cell lines to identify multiple opportunities for drug repurposing: Primary screen for NB-EBc1 cells (AID 1347095);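 note: plate controls were DMSO neutral control for no effect and bortezomib for full effect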
Outline: (§1)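 Phenotypic viability qHTS, 48 h compound exposure, CellTiter-Glo luminescence read-out; multi-concentration dosing so that potency and efficacy derive directly from the primary screen's curves.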

[2] = qHTS of pediatric cancer cell lines to identify multiple opportunities for drug repurposing: Primary screen for U-2 OS cells (AID 1347096);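 note: plate controls were DMSO wells for no effect and bortezomib positive control wells for full effect; nearly all actives have a fitted effect of over 50% in size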
Outline: (§2)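 Cells (500-1,000/well) in growth media were settled 5 h at 37 degrees C, then given compounds for 48 h. Viability was read as CellTiter-Glo luminescence. Primary runs used MIPE at 11 points (0.78 nM-46 µM) and NPC at 8 points (0.59 nM-46 µM); follow-ups used 11 points.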

[3] = qHTS of pediatric cancer cell lines to identify multiple opportunities for drug repurposing: Primary screen for Saos-2 cells (AID 1347097); note: nearly all actives have a fitted effect of over 40% in size; note: potency is the fitted concentration of half-maximal effect; for activity change, negative = cytotoxic: % is set by controls: 0 for no effect and ±100 for the full control effect
Outline: as §1

[4] = qHTS of pediatric cancer cell lines to identify multiple opportunities for drug repurposing: Primary screen for SK-N-SH cells (AID 1347098); note: nearly all actives have a fitted effect of over 65% in size; note: potency is the fitted concentration of half-maximal effect;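 for activity change, negative = cytotoxic: DMSO served as neutral control and bortezomib at 2.3 µM as positive control; % is set by controls: 0 for no effect and ±100 for the full control effect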
Outline: (§3)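 Cells (500-1,000/well) rested 5 h, then received compounds for 48 h; metabolically active cells were measured by CellTiter-Glo luminescence. Final concentrations spanned up to 46 µM (MIPE, 11-point) or 0.59 nM-46 µM (NPC, 8-point) in primary screens, 11-point in follow-ups.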

[5] = qHTS of pediatric cancer cell lines to identify multiple opportunities for drug repurposing: Primary screen for NB1643 cells (AID 1347099);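 note: plate controls were DMSO neutral control for no effect and bortezomib positive control for full effect; nearly all actives have a fitted effect of over 50% in size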
Outline: as §1

[6] = qHTS of pediatric cancer cell lines to identify multiple opportunities for drug repurposing: Primary screen for LAN-5 cells (AID 1347100);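 note: plate controls were DMSO neutral control for no effect and bortezomib positive control for full effect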
Outline: as §2

[7] = qHTS of pediatric cancer cell lines to identify multiple opportunities for drug repurposing: Primary screen for Rh18 cells (AID 1347102); note: % is set by controls: 0 for no effect and ±100 for the full control effect; nearly all actives have a fitted effect of over 65% in size
Outline: as §2

[8] = qHTS of pediatric cancer cell lines to identify multiple opportunities for drug repurposing: Primary screen for OHS-50 cells (AID 1347103); note: nearly all actives have a fitted effect of over 40% in size; note: potency is the fitted concentration of half-maximal effect;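 for activity change, negative = cytotoxic: plate controls were DMSO neutral control for no effect and bortezomib positive control for full effect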
Outline: as §3

[9] = qHTS of pediatric cancer cell lines to identify multiple opportunities for drug repurposing: Primary screen for RD cells (AID 1347104);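 note: plate controls were DMSO for no effect and bortezomib for full effect; nearly all actives have a fitted effect of over 55% in size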
Outline: as §1

[10] = qHTS of pediatric cancer cell lines to identify multiple opportunities for drug repurposing: Primary screen for MG 63 (6-TG R) cells (AID 1347105); note: % is set by controls: 0 for no effect and ±100 for the full control effect; nearly all actives have a fitted effect of over 50% in size
Outline: as §1

[11] = qHTS of pediatric cancer cell lines to identify multiple opportunities for drug repurposing: Primary screen for control Hh wild type fibroblast cells (AID 1347106);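 note: series mostly up to about 46 µM; % is set by controls: 0 for no effect and ±100 for the full control effect; a drop in luminescence marks cytotoxicity and a rise apparent proliferation; nearly all actives have a fitted effect of over 55% in size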
Outline: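 Viability after 48 h compound treatment at 37C, 500-1,000 cells/well, read as ATP luminescence with CellTiter-Glo. Primary screens used 11-point (MIPE, 0.78 nM-46 µM) or 8-point (NPC, 0.59 nM-46 µM) final concentrations; follow-up screens used 11-point dilutions.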

[12] = qHTS of pediatric cancer cell lines to identify multiple opportunities for drug repurposing: Primary screen for Rh30 cells (AID 1347107); note: series mostly up to about 46 µM; % is set by controls: 0 for no effect and ±100 for the full control effect; nearly all actives have a fitted effect of over 75% in size
Outline: as §2

[13] = qHTS of pediatric cancer cell lines to identify multiple opportunities for drug repurposing: Primary screen for Rh41 cells (AID 1347108); note: nearly all actives have a fitted effect of over 70% in size; note: potency is the fitted concentration of half-maximal effect;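 for activity change, negative = cytotoxic: series mostly up to about 46 µM; luminescence drop marks cytotoxic hits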
Outline: as §1

[14] = qHTS of pediatric cancer cell lines to identify multiple opportunities for drug repurposing: Primary screen for BT-12 cells (AID 1347101);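 note: plate controls were DMSO for no effect and bortezomib positive control for full effect; nearly all actives have a fitted effect of over 25% in size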
Outline: as §3

[15] = qHTS of pediatric cancer cell lines to identify multiple opportunities for drug repurposing: Confirmatory screen for A673 cells (AID 1347110);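 note: cells exposed to compound for 48 h before the viability read; plate controls were DMSO neutral control for no effect and bortezomib positive control for full effect; nearly all actives have a fitted effect of over 65% in size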
Outline: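 Cells plated at 500-1,000/well were treated five hours later with multi-point dilutions up to 46 µM final. After two days, CellTiter-Glo was added and luminescence read.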

[16] = qHTS of pediatric cancer cell lines to identify multiple opportunities for drug repurposing: Confirmatory screen for LAN-5 cells (AID 1347113); note: % is set by controls: 0 for no effect and ±100 for the full control effect; nearly all actives have a fitted effect of over 65% in size
Outline: as §2

[17] = qHTS of pediatric cancer cell lines to identify multiple opportunities for drug repurposing: Confirmatory screen for DAOY cells (AID 1347114)
Outline: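 Viability measured as metabolically active cells via CellTiter-Glo luminescence following 48 hours of compound exposure, 11-point dilutions in confirmatory testing. 500-1,000 cells/well plated 5 hours before dosing; controls were DMSO and 2.3 µM bortezomib.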

[18] = qHTS of pediatric cancer cell lines to identify multiple opportunities for drug repurposing: Confirmatory screen for NB-EBc1 cells (AID 1347115);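 note: cells exposed to compound for 48 h before the viability read; % is set by controls: 0 for no effect and ±100 for the full control effect; nearly all actives have a fitted effect of over 45% in size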
Outline: as §2

NC(=O)NC1N=C([O][Al])NC1=O (centres undefined)
inactive: Potency [1] | Potency [2] | Potency [3] | Potency [4] | Potency [5] | Potency [6] | Potency [7] | Potency [8] | Potency [9] | Potency [10] | Potency [11] | Potency [12] | Potency [13]

CCOC(=O)NNc1ccc(N(CC)CC(C)O)nn1 (centres undefined)
inactive: Potency [1] | Potency [2] | Potency [3] | Potency [4] | Potency [5] | Potency [14] | Potency [7] | Potency [8] | Potency [9] | Potency [10] | Potency [11] | Potency [13]

CNC[C@H](O)[C@@H](O)[C@H](O)[C@H](O)CO
inactive: Potency [1] | Potency [2] | Potency [3] | Potency [4] | Potency [6] | Potency [14] | Potency [7] | Potency [8] | Potency [9] | Potency [10] | Potency [11] | Potency [12]

O=C(O)c1ccccc1Nc1cc(Cl)ccc1C(=O)O
active: Potency [3] 9.2 µM | Potency [4] 11.9 µM | Potency [13] 11.6 µM
inactive: Potency [1] | Potency [2] | Potency [6] | Potency [14] | Potency [7] | Potency [8] | Potency [9] | Potency [10] | Potency [11] | Potency [12]

O=C(O)Cc1ccccc1Oc1ccc(Cl)cc1Cl
inactive: Potency [1] | Potency [2] | Potency [3] | Potency [4] | Potency [6] | Potency [14] | Potency [7] | Potency [8] | Potency [9] | Potency [10] | Potency [11] | Potency [12] | Potency [13]

CCCCC(O)/C=C(C)/C=C/C=C/C(=O)N1CCCC1=O (centres undefined)
inactive: Potency [1] | Potency [2] | Potency [3] | Potency [4] | Potency [5] | Potency [14] | Potency [7] | Potency [9] | Potency [10] | Potency [11] | Potency [12] | Potency [13]

CC1(C)O[C@@H]2C[C@H]3[C@@H]4CCC5=CC(=O)C=C[C@]5(C)[C@@]4(F)[C@@H](O)C[C@]3(C)[C@]2(C(=O)CO)O1
inactive: Potency [1] | Potency [2] | Potency [3] | Potency [4] | Potency [6] | Potency [14] | Potency [7] | Potency [8] | Potency [9] | Potency [11] | Potency [12]

CC(=O)c1cc2ccccc2s1
inactive: Potency [1] | Potency [2] | Potency [3] | Potency [4] | Potency [5] | Potency [14] | Potency [8] | Potency [9] | Potency [12] | Potency [13]

CC(=O)[C@H]1CC[C@H]2[C@@H]3C=CC4=CC(=O)CC[C@@]4(C)[C@@H]3CC[C@]12C
inactive: Potency [1] | Potency [2] | Potency [3] | Potency [4] | Potency [5] | Potency [7] | Potency [9] | Potency [10] | Potency [11] | Potency [12] | Potency [13]

O=C(CCOCCOCCOCCOCCC(=O)Nc1c(I)cc(I)c(C(=O)O)c1I)Nc1c(I)cc(I)c(C(=O)O)c1I
inactive: Potency [1] | Potency [2] | Potency [3] | Potency [4] | Potency [5] | Potency [8] | Potency [9] | Potency [10] | Potency [11] | Potency [12] | Potency [13]

CC(=O)N[C@@H](CO)C(=O)N[C@@H](CC(=O)O)C(=O)N[C@@H](CCCCN)C(=O)N1CCC[C@H]1C(=O)O (Ac-SDKP-OH)
inactive: Potency [1] | Potency [2] | Potency [3] | Potency [4] | Potency [6] | Potency [14] | Potency [7] | Potency [8] | Potency [9] | Potency [10] | Potency [11] | Potency [12] | Potency [13]

Nc1nc2ccccc2n1Cc1ccc(F)cc1
active: Potency [8] 17.4 µM
inactive: Potency [1] | Potency [2] | Potency [3] | Potency [4] | Potency [9] | Potency [10] | Potency [12]

O=C(CCCl)NCCc1ccccc1
inactive: Potency [1] | Potency [2] | Potency [3] | Potency [4] | Potency [6] | Potency [7] | Potency [8] | Potency [9] | Potency [10] | Potency [11] | Potency [12]

CCCC(=O)OCOC(=O)C1=C(C)NC(C)=C(C(=O)OC)C1c1cccc(Cl)c1Cl (centres undefined)
inactive: Potency [1] | Potency [2] | Potency [3] | Potency [4] | Potency [6] | Potency [14] | Potency [7] | Potency [9] | Potency [10] | Potency [11] | Potency [12] | Potency [13]

NCC[C@H](O)C(=O)N[C@@H]1C[C@H](N)[C@@H](O[C@H]2O[C@H](CN)[C@@H](O)[C@H](O)[C@@H]2O)[C@H](O)[C@@H]1O[C@H]1O[C@H](CO)[C@@H](O)[C@H](N)[C@@H]1O
inactive: activity change, negative = cytotoxic [1] 17.9% [at 0.597 µM] | activity change, negative = cytotoxic [2] 14.2% [at 0.597 µM] | activity change, negative = cytotoxic [3] 9.12% [at 0.597 µM] | activity change, negative = cytotoxic [4] -13.1% [at 0.741 µM] | activity change, negative = cytotoxic [5] 2.83% [at 0.597 µM] | activity change, negative = cytotoxic [14] 5.54% [at 0.745 µM] | activity change, negative = cytotoxic [7] 1.72% [at 0.597 µM] | activity change, negative = cytotoxic [9] 8.3% [at 0.597 µM] | activity change, negative = cytotoxic [10] -9.26% [at 0.597 µM] | activity change, negative = cytotoxic [11] -6.47% [at 0.597 µM] | activity change, negative = cytotoxic [12] 20.7% [at 0.597 µM] | activity change, negative = cytotoxic [13] 34.1% [at 0.597 µM]

COc1c(N2C[C@@H]3CCCN[C@@H]3C2)c(F)cc2c(=O)c(C(=O)O)cn(C3CC3)c12
inactive: Potency [1] | Potency [2] | Potency [3] | Potency [4] | Potency [6] | Potency [14] | Potency [7] | Potency [8] | Potency [9] | Potency [10] | Potency [11] | Potency [12] | Potency [13]

COc1cc(/C=C/C(N)=O)cc(OC)c1OC
inactive: Potency [1] | Potency [2] | Potency [3] | Potency [4] | Potency [6] | Potency [14] | Potency [7] | Potency [8] | Potency [9] | Potency [11] | Potency [12] | Potency [15] | Potency [16] | Potency [17] | Potency [18]

Cc1cc(O)c2c(O)c3c(O)cccc3cc2c1
inactive: Potency [1] | Potency [2] | Potency [3] | Potency [4] | Potency [14] | Potency [7] | Potency [8] | Potency [9] | Potency [10] | Potency [11] | Potency [12] | Potency [13]
